Experimental data as given in PubChem BioAssay (NCI).
This is part of a sample that, as a whole, favours compounds with a hit. Of some 79,000 tested, about 15% had one in any assay. Values without a mark were called inactive. Active and inactive are the calls of the source. Cut-off read from the data, not from the text of the source: active = growth inhibition above about 70%; inactive = the rest.

Assay: NCI Yeast Anticancer Drug Screen. Data for the wt1 strain (AID 149);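 note: 0% = growth of vehicle-treated wt1 cultures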
Settings: S. cerevisiae wt1 strain (SPY 50644) growth inhibition, stronger effect = higher value
Procedure: Growth inhibition of yeast strains with defined genetic alterations is measured as a screen for potential anti-cancer activity. Selected strains with alterations in DNA damage repair or cell cycle control were exposed to compounds and growth inhibition was measured relative to vehicle treated controls. The strain used in this assay is wt1

| Compound | growth inhibition (at 1.2 µM) | growth inhibition (at 3.7 µM) | growth inhibition (at 11.0 µM) | growth inhibition (at 33.0 µM) | growth inhibition (at 100.0 µM) |
| --- | --- | --- | --- | --- | --- |
| N/C(=N/N=C/c1cc(Br)cc(Br)c1O)NO | -94% | -40% | -13% | 90% (active) | 98% (active) |
| Nc1ccc(F)cc1S | -7% | 1% | 6% | 92% (active) | 99% (active) |
| Cc1c(C)c(C)c(CSC(=N)N)c(C)c1C | -29% | -32% | -30% | 8% | 98% (active) |
| COc1ccc(C2C3=C(COC3=O)OC(C)(C)Oc3cc4c(cc32)OCO4)cc1OC (stereo not given) | 9% | 10% | 13% | 23% | 94% (active) |
| CN(C)CCOC1(Cc2ccc(F)cc2)CCC(C(C)(C)C)CC1 (stereo not given) | 10% | 6% | -11% | -5% | 95% (active) |
| C=C(C(=C)n1nnc(C(=O)OC)c1C(=O)OC)n1nnc(C(=O)OC)c1C(=O)OC | -1% | 0% | 1% | 0% | 1% |
| Cc1cccc(C(C)(C)C)c1NC(=O)C(C#N)C1=C(Cl)C(=O)c2ccccc2C1=O (stereo not given) | -10% | 10% | 21% | 98% (active) | 98% (active) |
| Cc1c(-c2ccccn2)ccc2ccccc12 | -1% | 0% | -3% | -4% | 18% |
